Measurements from PubChem BioAssay AID811 (The Scripps Research Institute Molecular Screening Center, 2007).
Out of some 16,000 compounds screened, about 10 (0.06%) were called active. Cut-off read from the data, not from the text of the source: active = inhibition above about 45%; inactive = the rest. The entries come from a sample that favours actives as a whole.

target: Toll-like receptor 4 (Homo sapiens) (UniProt O00206); assay: blocks binding of human TLR4 to MyD88 (AID 811); settings: Cell-based TLR4-MyD88 binding inhibition assay; at 10 µM; hits give high values
Sequence (O00206 whole entry, looked up): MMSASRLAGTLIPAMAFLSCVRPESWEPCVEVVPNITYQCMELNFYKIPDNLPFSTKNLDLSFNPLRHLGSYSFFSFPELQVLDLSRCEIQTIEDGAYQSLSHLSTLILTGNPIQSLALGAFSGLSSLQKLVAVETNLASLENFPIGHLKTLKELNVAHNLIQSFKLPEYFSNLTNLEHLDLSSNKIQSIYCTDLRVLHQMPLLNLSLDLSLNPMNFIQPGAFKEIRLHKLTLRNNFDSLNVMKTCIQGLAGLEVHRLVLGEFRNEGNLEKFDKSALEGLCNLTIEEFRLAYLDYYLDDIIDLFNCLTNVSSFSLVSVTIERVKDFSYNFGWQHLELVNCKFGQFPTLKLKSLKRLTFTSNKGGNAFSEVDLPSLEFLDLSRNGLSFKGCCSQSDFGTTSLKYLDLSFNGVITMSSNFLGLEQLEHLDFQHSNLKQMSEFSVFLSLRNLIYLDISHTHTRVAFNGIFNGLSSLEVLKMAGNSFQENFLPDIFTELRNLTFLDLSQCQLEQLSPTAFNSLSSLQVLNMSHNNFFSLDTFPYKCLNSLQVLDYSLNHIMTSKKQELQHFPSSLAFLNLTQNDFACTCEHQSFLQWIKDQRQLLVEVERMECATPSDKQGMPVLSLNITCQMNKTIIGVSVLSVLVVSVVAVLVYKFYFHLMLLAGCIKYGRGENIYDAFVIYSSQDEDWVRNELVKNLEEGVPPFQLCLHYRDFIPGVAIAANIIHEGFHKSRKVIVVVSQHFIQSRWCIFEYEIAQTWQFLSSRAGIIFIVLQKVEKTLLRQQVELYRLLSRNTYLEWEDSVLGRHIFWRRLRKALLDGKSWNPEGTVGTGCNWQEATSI

inhibition, inactive:
Cn1cc(C(=O)c2ccc(Cl)cc2)cc1/C=C(\C#N)S(=O)(=O)c1ccc(C(F)(F)F)cn1 -4.67%, O=C(Nc1ccccc1N1CCOCC1)C1CCN(c2nccc(C(F)(F)F)n2)CC1 1.1%, O=C(Oc1ccc(Cl)cc1)c1snnc1-c1ccccc1 -12.5%, Cc1cc(S(=O)(=O)O/N=C(\N)c2snnc2C)cc(C)c1F 11.7%, O=C(CSc1nc2ccccc2o1)N1CCC(n2cccc2)CC1 -8.01%, CCc1ccnc(NS(=O)(=O)c2ccc3c(c2)OCCO3)c1 -7.82%, CCCN(CCC)S(=O)(=O)c1ccc(C(=O)NNC(=O)c2cc(OC)c(OC)c(OC)c2)cc1 -4.25%, CC(=O)Nc1ccc(/C(N)=N/O)cc1 1.86%, Cc1ccc2oc(=O)n(CC/C(N)=N/OC(=O)c3ccc(C(F)(F)F)nc3C)c2c1 8.34%, CCOC(=O)c1nnc2c(Br)c(C)nn2c1C 0.26%, CC(C)(C)C(=O)OCC(N)=S -7.02%, Cc1nc2sc(-c3ccccc3)cc2c(=O)o1 4.05%, FC(F)(F)c1cccc(NC(=S)NNc2nccc(C(F)(F)F)n2)c1 14.4%, CC1=CC(=O)C(CCC2=CC(=O)C(C)=CC2=O)=CC1=O -7.79%, O=C(Nn1cnnc1)c1cccs1 1.09%, O=S(=O)(c1ccc(Cl)s1)N1CCN(c2ccccc2)CC1 -1.65%, O=C(/C=C/c1cccc2ccccc12)N1CCCCC1 2.1%, Oc1ccc(-n2cncn2)cc1 -7.43%, CC1(C)CCc2cc(-c3ccnc(SCC(=O)c4ccccc4)n3)ccc2O1 -13.2%, CCOC(=O)c1cc(CC)sc1NC(=O)c1cccc(C(F)(F)F)c1 1.92%, CC(C)(C)C(=O)NNC(=O)c1ccc(Oc2ccc(C3SCCS3)cc2)o1 -1.82%, CCOC(=O)CNC(=O)CCc1cc(OC)c(OC)c(OC)c1 -5.89%, CC(C)(C)c1ccc(C(=O)CC(N)=O)cc1 -4.12%, CCOC1=NC(C(F)(F)F)(C(F)(F)F)N=C(N2CCOCC2)O1 0.2%, Cc1cc2nsnc2cc1Cl 0.39%, O=C(c1ccc(Oc2ccc(Cl)cc2)c([N+](=O)[O-])c1)N1CCCC1 0.91%, O=C(O)c1cnc(NCc2ccccc2)s1 -1.62%, CS(=O)(=O)c1ccc(C(=O)Nc2cccc(Cl)c2)cc1 -0.58%, CSc1nccc(-c2ccc(S(=O)(=O)n3nc(C)c(Br)c3C)s2)n1 2.65%, O=[N+]([O-])c1ccc2ncccc2c1-n1cccc1 2.94%, O=C1CCN(Cc2ccccc2)C(=O)N1c1ccc2c(c1)CCO2 -14.4%, N#Cc1cccnc1NNC(=O)c1ccccc1C(=O)O 4.06%, COc1ccc(COCC(O)CN2CCN(c3ccc(C(F)(F)F)cn3)CC2)cc1 (stereo not given) -3.92%, CCOC(=O)C1=C(C)NC(=O)NC1c1ccc(-c2cccc([N+](=O)[O-])c2)o1 (stereo not given) -3.21%, O=[N+]([O-])c1ccc(C2CC2(Br)Br)cc1 (stereo not given) 11.1%, O=C(CCSc1nc2ccccc2o1)N1CCc2cc([N+](=O)[O-])ccc21 -4.41%, CSc1ccc(C(F)(F)F)cc1C(=O)/C=C/N(C)C -5.34%, CNC(=O)c1ccccc1I -1.84%, CSc1sc(C(=O)Nc2cccc(C(F)(F)F)c2)cc1S(=O)(=O)C(C)C 0%, COc1ccc(OC)c(CCCc2cc(OC)ccc2OC)c1 -1.32%, O=S(=O)(c1ccc(Cl)c(Cl)c1)N1CCc2c([nH]c3ccccc23)C1C(F)(F)F (stereo not given) 0.92%, CC(=O)OCC(=O)[C@@]1(O)[C@H](C)CC2C3CCC4=CC(=O)C=CC4(C)C3=CCC21C (stereo not given in full) -5.02%, Cc1c(N/N=C(\C#N)c2nc3ccccc3[nH]2)c(=O)n(-c2ccccc2)n1C 3.99%, O=C(O)CC(CC(=O)N1CCOCC1)c1ccccc1 (stereo not given) -5.3%, N#Cc1c(N)nc2c3c1NC(O)(c1ccccc1)C(C#N)C3c1cc(Cl)ccc1O2 (stereo not given) -1.34%, Cc1cc(C)nc(N/C=C(\C#N)S(=O)(=O)c2ccc(Cl)cc2)n1 -13%, OCCNC(=S)Nc1ccccc1-c1ccccc1 6.35%, COC(=O)c1sccc1-c1ccc(/C(C)=N/NC(N)=O)o1 0.98%, C/C(=N\NC(N)=S)c1csc(-c2ccccc2)n1 -3.92%, N#CC(c1cc2ccccc2cn1)c1ccc2c(c1[N+](=O)[O-])C(=O)c1ccccc1C2=O (stereo not given) 8.07%, Cc1cccc(-c2noc(NC(=O)O/N=C/c3ccccc3)n2)c1 5.92%, CSc1c(C#N)c(N)nc(SCC(=O)c2ccc(OC(F)F)cc2)c1C#N 1.37%, Cc1c(C)c(C)c(CSC(=N)CC#N)c(C)c1C 1.02%, O=C(O)c1nccnc1C(=O)NCCSCc1c(F)cccc1Cl -7.53%, CCOC(=O)Cn1sc2nc(C)cc(C)c2c1=O -2.32%, COC(=O)c1cnc(N2CCCN(C(=O)C3COc4ccccc4O3)CC2)nc1C(F)(F)F (stereo not given) -1.67%, O=C(NNC(=S)Nc1ccc(S(=O)(=O)N2CCCCC2)cc1)c1ccncc1 7.23%, Cc1ccc(N=C2SC3(CC3)C(=O)N2c2ccc(C)cc2)cc1 -5.53%, COc1ccccc1NC(=O)c1ccc(C#Cc2ccccc2)o1 -2.2%, N/N=c1/nc2sccn2c2ncccc12 -0.03%, O=S(=O)(CCSc1ccc(C(F)(F)F)cn1)CCSc1ccc(C(F)(F)F)cn1 2.94%, N/C(=N\OC(=O)c1cccc(Cl)c1)c1ccc2nonc2c1 1.32%, COc1ccc(-c2csc(-c3cc(C)on3)n2)cc1 7.05%, Cc1nc(C(F)(F)F)ccc1C(=O)NC1CCCc2ccccc21 (stereo not given) 0.52%, O=C(NNC(=S)Nc1ccccc1Cl)c1ccc(OC(F)(F)F)cc1 6.01%
